Assay results published in PubChem BioAssay (NCI).
This is part of a sample that, as a whole, favours compounds with a hit. Of some 79,000 tested, about 15% had one in any assay. Unmarked numbers belong to inactive results. Activity calls are given as the source filed them. Cut-off read from the data, not from the text of the source: active = growth inhibition above about 70%; inactive = the rest.

How the values were obtained:
[1] = NCI Yeast Anticancer Drug Screen. Data for the rad52 strain (AID 147);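 note: 0% = growth of vehicle-treated control cultures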; settings: S. cerevisiae rad52 mutant growth inhibition, hits give high values
How it was run: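 Yeast strain carrying a DNA damage repair alteration was exposed to test compounds. Growth inhibition was measured relative to vehicle-treated controls.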

[2] = NCI Yeast Anticancer Drug Screen. Data for the wt1 strain (AID 149);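 note: 0% = growth of vehicle-treated wt1 cultures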; settings: S. cerevisiae wt1 strain (SPY 50644) growth inhibition, hits give high values
How it was run: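 Compounds are added to wt1 yeast cultures. Growth is then measured. Inhibition is expressed relative to vehicle-treated controls.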

[3] = NCI Yeast Anticancer Drug Screen. Data for the rad50EPP+ strain (AID 151);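 note: 0% = growth of vehicle-treated control cultures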; settings: S. cerevisiae rad50 mutant strain, hits give high values
How it was run: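 Yeast strain carrying rad50 alteration (rad50EPP+) exposed to compounds; growth inhibition measured relative to vehicle-treated controls.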

[4] = NCI Yeast Anticancer Drug Screen. Data for the mgt1 strain (AID 153); settings: S. cerevisiae mgt1 mutant growth inhibition, hits give high values
How it was run: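 Yeast mgt1 strain (DNA repair/cell-cycle alteration panel) exposed to compounds; growth inhibition measured relative to vehicle-treated controls.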

[5] = NCI Yeast Anticancer Drug Screen. Data for the rad50 strain (AID 155);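 note: 0% = growth of vehicle-only cultures of the same strain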; settings: S. cerevisiae rad50 strain growth inhibition, hits give high values
How it was run: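 Inhibition values express reduced yeast growth in compound-treated cultures relative to vehicle-treated controls.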

[6] = NCI Yeast Anticancer Drug Screen. Data for the mec2-1 strain (AID 157); settings: S. cerevisiae mec2-1 strain, hits give high values
How it was run: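 mec2-1 yeast strain, carrying an alteration in DNA damage repair or cell cycle control, was exposed to compounds; growth inhibition was measured relative to vehicle-treated controls.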

[7] = NCI Yeast Anticancer Drug Screen. Data for the rad14 strain (AID 159);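 note: 0% = growth of vehicle-treated control cultures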; settings: S. cerevisiae rad14 strain growth inhibition, hits give high values
How it was run: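 A mutant yeast strain defective in DNA damage repair is treated with compound; inhibition of its growth is scored against untreated, vehicle-exposed cultures.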

[8] = NCI Yeast Anticancer Drug Screen. Data for the sgs1 mgt1 strain (AID 161);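 note: 0% = growth of cultures given vehicle only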; settings: S. cerevisiae sgs1 mgt1 strain, hits give high values
How it was run: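 Compounds are added to genetically altered yeast, and growth is compared with cultures given vehicle alone to give percent inhibition.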

[9] = NCI Yeast Anticancer Drug Screen. Data for the CLN2oe strain (AID 163);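 note: 0% = growth of vehicle-only control cultures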; settings: S. cerevisiae CLN2oe strain, hits give high values
How it was run: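 Yeast cells carrying a defined cell-cycle control alteration were exposed to test compounds. Growth inhibition was scored against vehicle-treated control cultures.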

[10] = NCI Yeast Anticancer Drug Screen. Data for the cln2 rad14 strain (AID 165);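 note: 0% = growth equal to vehicle treated cultures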; settings: S. cerevisiae cln2 rad14 strain, hits give high values
How it was run: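 Yeast carrying cln2 and rad14 alterations (cell cycle control and DNA damage repair) were exposed to compounds. Growth inhibition was measured against vehicle-treated controls.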

[11] = NCI Yeast Anticancer Drug Screen. Data for the bub3 strain (AID 167); settings: S. cerevisiae bub3 mutant strain, hits give high values
How it was run: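 Steps: expose the mutant yeast strain to compound; grow alongside vehicle-treated cultures; measure growth; express inhibition against the vehicle cultures.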

[12] = NCI Yeast Anticancer Drug Screen. Data for the wt2 strain (AID 169);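 note: 0% = growth of vehicle-treated yeast cultures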; settings: S. cerevisiae wt2 strain growth inhibition, hits give high values
How it was run: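 Yeast cells were exposed to test compounds, and growth inhibition was measured relative to vehicle-treated controls.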

[13] = NCI Yeast Anticancer Drug Screen. Data for the mlh1 strain (AID 171);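 note: 0% = growth of vehicle-treated control cultures of the same strain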; settings: S. cerevisiae mlh1 strain growth inhibition, hits give high values
How it was run: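 Yeast carrying a defined genetic alteration in DNA damage repair or cell cycle control were exposed to test compounds. Growth inhibition was measured relative to vehicle-treated controls.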

[14] = NCI Yeast Anticancer Drug Screen. Data for the sgs1 strain (AID 173);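 note: 0% = growth of vehicle-only control cultures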; settings: S. cerevisiae sgs1 mutant, hits give high values
How it was run: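 Yeast mutant strains carrying defined defects in DNA damage repair or cell cycle control were exposed to test compounds. Growth inhibition was scored against vehicle-treated controls.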

[15] = NCI Yeast Anticancer Drug Screen. Data for the mlh1 rad18 strain (AID 175); settings: S. cerevisiae mlh1 rad18 strain growth inhibition, hits give high values
How it was run: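 Growth inhibition of the yeast strain was measured after compound exposure and expressed relative to vehicle-treated controls. The strain carries defined defects in DNA damage repair.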

[16] = NCI Yeast Anticancer Drug Screen. Data for the rad18 strain (AID 177); settings: S. cerevisiae rad18 mutant growth inhibition, hits give high values
How it was run: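 Yeast carrying a defined DNA damage repair alteration were exposed to compounds. Growth inhibition was expressed relative to vehicle-treated controls.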

[17] = at 5.0 µM (retest, dose inferred, filed as 0.5)
[18] = at 50.0 µM (retest, dose inferred, filed as 5.0)

With `C[Si](C)(C)/C=C/CCNC(C#N)c1ccccc1` (stereo not drawn) as the compound, how does the growth inhibition ([1]; at 1.2 µM) read?
The growth inhibition was -10%.

And the growth inhibition ([1]; at 3.7 µM)?
Its growth inhibition is -9%.

What about the growth inhibition ([1]; at 11.0 µM) of the same compound?
Its growth inhibition is 48%.

What about the growth inhibition ([1]; at 33.0 µM) of the same compound?
Its growth inhibition is 32%.

And the growth inhibition ([1]; at 100.0 µM)?
The growth inhibition was 93% (active).

And the growth inhibition ([2]; at 1.2 µM)?
Its growth inhibition is 3%.

And the growth inhibition ([2]; at 3.7 µM)?
The growth inhibition was -2%.

What about the growth inhibition ([2]; at 11.0 µM) of the same compound?
The growth inhibition was 41%.

And the growth inhibition ([2]; at 33.0 µM)?
Its growth inhibition is 35%.

And the growth inhibition ([2]; at 100.0 µM)?
Its growth inhibition is 95% (active).

And the growth inhibition ([3]; at 1.2 µM)?
The growth inhibition was -28%.

And the growth inhibition ([3]; at 3.7 µM)?
Its growth inhibition is -44%.

What about the growth inhibition ([3]; at 11.0 µM) of the same compound?
The growth inhibition was -17%.

What about the growth inhibition ([3]; at 33.0 µM) of the same compound?
Its growth inhibition is -30%.

What about the growth inhibition ([3]; at 100.0 µM) of the same compound?
Its growth inhibition is 74% (active).

What about the growth inhibition ([4]; at 1.2 µM) of the same compound?
Its growth inhibition is -14%.

What about the growth inhibition ([4]; at 3.7 µM) of the same compound?
Its growth inhibition is -25%.

What about the growth inhibition ([4]; at 11.0 µM) of the same compound?
The growth inhibition was 38%.

What about the growth inhibition ([4]; at 33.0 µM) of the same compound?
The growth inhibition was 22%.

What about the growth inhibition ([4]; at 100.0 µM) of the same compound?
The growth inhibition was 94% (active).

And the growth inhibition ([5]; at 1.2 µM)?
The growth inhibition was -14%.

And the growth inhibition ([5]; at 3.7 µM)?
The growth inhibition was -28%.

What about the growth inhibition [5, 17] of the same compound?
The growth inhibition was 98% (active).

And the growth inhibition ([5]; at 11.0 µM)?
The growth inhibition was 47%.

What about the growth inhibition ([5]; at 33.0 µM) of the same compound?
The growth inhibition was 10%.

What about the growth inhibition [5, 18] of the same compound?
Its growth inhibition is 99% (active).

And the growth inhibition ([5]; at 50.0 µM)?
Its growth inhibition is 89.7% (active).

And the growth inhibition ([5]; at 100.0 µM)?
Its growth inhibition is 92% (active).

What about the growth inhibition ([6]; at 1.2 µM) of the same compound?
The growth inhibition was -21%.

And the growth inhibition ([6]; at 3.7 µM)?
The growth inhibition was -23%.

And the growth inhibition [6, 17]?
The growth inhibition was 98% (active).

What about the growth inhibition ([6]; at 11.0 µM) of the same compound?
Its growth inhibition is 43%.

And the growth inhibition ([6]; at 33.0 µM)?
The growth inhibition was 23%.

And the growth inhibition [6, 18]?
Its growth inhibition is 99% (active).

What about the growth inhibition ([6]; at 50.0 µM) of the same compound?
The growth inhibition was 91.8% (active).

And the growth inhibition ([6]; at 100.0 µM)?
The growth inhibition was 95% (active).

What about the growth inhibition ([7]; at 1.2 µM) of the same compound?
Its growth inhibition is -6%.

What about the growth inhibition ([7]; at 3.7 µM) of the same compound?
The growth inhibition was 3%.

What about the growth inhibition ([7]; at 11.0 µM) of the same compound?
Its growth inhibition is 37%.

And the growth inhibition ([7]; at 33.0 µM)?
The growth inhibition was 52%.

And the growth inhibition ([7]; at 100.0 µM)?
The growth inhibition was 94% (active).

And the growth inhibition [8, 17]?
The growth inhibition was -12%.

What about the growth inhibition [8, 18] of the same compound?
Its growth inhibition is 97% (active).

And the growth inhibition ([8]; at 50.0 µM)?
The growth inhibition was 92.7% (active).

What about the growth inhibition ([9]; at 1.2 µM) of the same compound?
Its growth inhibition is 3%.

What about the growth inhibition ([9]; at 3.7 µM) of the same compound?
Its growth inhibition is 10%.

And the growth inhibition ([9]; at 11.0 µM)?
The growth inhibition was 52%.

And the growth inhibition ([9]; at 33.0 µM)?
Its growth inhibition is 42%.

And the growth inhibition ([9]; at 100.0 µM)?
The growth inhibition was 93% (active).

And the growth inhibition [10, 17]?
Its growth inhibition is 32%.

And the growth inhibition [10, 18]?
Its growth inhibition is 97% (active).

What about the growth inhibition ([10]; at 50.0 µM) of the same compound?
The growth inhibition was 90.2% (active).

What about the growth inhibition ([11]; at 1.2 µM) of the same compound?
Its growth inhibition is -8%.

And the growth inhibition ([11]; at 3.7 µM)?
The growth inhibition was 7%.

And the growth inhibition [11, 17]?
Its growth inhibition is 12%.

And the growth inhibition ([11]; at 11.0 µM)?
Its growth inhibition is 38%.

What about the growth inhibition ([11]; at 33.0 µM) of the same compound?
The growth inhibition was 43%.

And the growth inhibition [11, 18]?
Its growth inhibition is 95% (active).

And the growth inhibition ([11]; at 50.0 µM)?
The growth inhibition was 90.1% (active).

What about the growth inhibition ([11]; at 100.0 µM) of the same compound?
The growth inhibition was 93% (active).

What about the growth inhibition ([12]; at 1.2 µM) of the same compound?
The growth inhibition was -9%.

What about the growth inhibition ([12]; at 3.7 µM) of the same compound?
The growth inhibition was -19%.

And the growth inhibition ([12]; at 11.0 µM)?
Its growth inhibition is 39%.

What about the growth inhibition ([12]; at 33.0 µM) of the same compound?
The growth inhibition was 36%.

What about the growth inhibition ([12]; at 100.0 µM) of the same compound?
The growth inhibition was 95% (active).

And the growth inhibition ([13]; at 1.2 µM)?
The growth inhibition was -16%.

What about the growth inhibition ([13]; at 3.7 µM) of the same compound?
The growth inhibition was -5%.

What about the growth inhibition ([13]; at 11.0 µM) of the same compound?
The growth inhibition was 49%.

What about the growth inhibition ([13]; at 33.0 µM) of the same compound?
Its growth inhibition is 33%.

And the growth inhibition ([13]; at 100.0 µM)?
The growth inhibition was 95% (active).

And the growth inhibition ([14]; at 1.2 µM)?
Its growth inhibition is -19%.

What about the growth inhibition ([14]; at 3.7 µM) of the same compound?
Its growth inhibition is -15%.

And the growth inhibition ([14]; at 11.0 µM)?
The growth inhibition was 42%.

What about the growth inhibition ([14]; at 33.0 µM) of the same compound?
Its growth inhibition is 31%.

And the growth inhibition ([14]; at 100.0 µM)?
Its growth inhibition is 94% (active).

What about the growth inhibition [15, 17] of the same compound?
Its growth inhibition is 99% (active).

And the growth inhibition [15, 18]?
Its growth inhibition is 99% (active).

And the growth inhibition ([15]; at 50.0 µM)?
Its growth inhibition is 90.3% (active).

What about the growth inhibition ([16]; at 1.2 µM) of the same compound?
The growth inhibition was -33%.

And the growth inhibition ([16]; at 3.7 µM)?
Its growth inhibition is -42%.

What about the growth inhibition ([16]; at 11.0 µM) of the same compound?
The growth inhibition was 27%.

What about the growth inhibition ([16]; at 33.0 µM) of the same compound?
Its growth inhibition is 23%.

And the growth inhibition ([16]; at 100.0 µM)?
The growth inhibition was 92% (active).
